PubChem BioAssay AID624330 (Southern Research Specialized Biocontainment Screening …, 2012)
The whole screen tested about 340,000 compounds, of which about 2,100 (0.62%) were called active. Not all results are given here. Measured potencies and affinities stand elsewhere. Unmarked numbers belong to inactive results.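 Rule for the calls: active = first-screen hits whose inhibition reached a set limit at any dose in the follow-up dose series; inconclusive = inhibition above the set first-screen limit but never retested; inactive = the rest.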

molecular target: Rac GTPase-activating protein 1 (Homo sapiens) (UniProt Q9H0H5); assay: MgcRacGAP GTPase-activating activity inhibitors, confirmation, biochemical, ADP Hunter fluorescence, primary and confirmatory (AID 624330); conditions: MgcRacGAP-stimulated Rac1 GTP hydrolysis, at 30 µM, hits give high values, GST-tagged Rac1 F28L mutant substrate;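 note: fluorescence reports GDP produced by GAP-driven GTP hydrolysis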
Sequence (Q9H0H5 whole entry, looked up): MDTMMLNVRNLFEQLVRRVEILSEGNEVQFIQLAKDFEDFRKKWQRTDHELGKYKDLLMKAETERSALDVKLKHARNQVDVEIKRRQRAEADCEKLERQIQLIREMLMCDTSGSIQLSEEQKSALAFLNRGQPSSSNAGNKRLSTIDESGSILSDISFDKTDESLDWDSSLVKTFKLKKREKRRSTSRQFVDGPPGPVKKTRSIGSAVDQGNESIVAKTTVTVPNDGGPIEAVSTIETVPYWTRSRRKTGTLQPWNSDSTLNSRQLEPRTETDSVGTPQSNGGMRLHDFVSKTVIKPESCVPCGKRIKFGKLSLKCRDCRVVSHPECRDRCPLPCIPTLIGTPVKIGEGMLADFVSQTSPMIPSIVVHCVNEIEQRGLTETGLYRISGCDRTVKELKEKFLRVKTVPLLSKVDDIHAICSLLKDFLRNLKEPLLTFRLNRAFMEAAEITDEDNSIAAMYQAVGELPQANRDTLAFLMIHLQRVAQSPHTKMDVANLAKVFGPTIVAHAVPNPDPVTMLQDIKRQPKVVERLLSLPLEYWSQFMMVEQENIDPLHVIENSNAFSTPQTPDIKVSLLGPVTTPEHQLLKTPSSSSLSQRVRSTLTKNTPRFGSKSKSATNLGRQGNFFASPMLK

In order of falling inhibition:
1. CCN(CC)c1ccc(/C=N/NC(=O)Nc2ccccc2)cc1  28.4%
2. O=C1C(Cl)=C(Nc2ccc(O)cc2)C(=O)c2ccccc21  27.1%
3. COC(=O)c1ccc(NCc2cc(O)ccc2O)cc1O  27%
4. Cc1ccc(S(=O)(=O)Nc2ccc(N=Nc3ccc(O)cc3)cc2)cc1  21.7%
5. CCOC(=O)CSC1=NC(=O)/C(=C/c2ccc(Br)cc2)S1  19.4%
6. COC(=O)Cc1ccc(NC(=O)c2ccc(Br)o2)cc1  18.8%
7. CCN(CC)c1ccc(NC(=S)NC(=O)C2CCC2)cc1  18%
8. N#CC(C#N)=C1C=CC=CN1/C(=C\c1ccccc1Cl)C(=O)c1ccccc1  17.8%
9. N#CC(C#N)=C1C=CC=CN1/C(=C\c1ccco1)C(=O)c1ccccc1  16.7%
10. CCOC(=O)CSC1=NC(=O)/C(=C/c2ccc(OC)cc2)S1  16.1%
11. N#CC(C#N)=C1C=CC=CN1/C(=C\c1ccco1)C(=O)c1ccc(-c2ccccc2)cc1  15.6%
12. CCN(CC)c1ccc(/C=N/NC(=O)c2ccc(Br)o2)cc1  14.9%
13. Cc1ccc(NS(=O)(=O)c2ccc(C)c(NC(=O)c3ccc(S(=O)(=O)N4CCCCCC4)cc3)c2)c(C)c1  11.6%
14. CCOC(=O)c1ccc(NC(=O)COc2ccc(-n3cnnn3)cc2)cc1  11.5%
15. CCN(CC)c1ccc(NC(=O)Nc2ccc(C(C)=O)cc2)cc1  10.2%
16. CCN(CCO)C(=O)CC1C(=O)NCCN1Cc1c(F)cccc1Cl (centres undefined)  9.19%
17. NC(=O)c1ccc(NC(=O)CSC(=O)c2ccccc2)cc1  8.91%
18. O=C(Nc1cccc(Cl)c1Cl)C1CCN(c2ncccn2)CC1  7.84%
19. CN(Cc1cccc(F)c1)C(=O)CSc1nnc(C2CC2)n1C1CC1  7.8%
20. COc1cccc(/C=N/NC(=O)c2ccc(N3CCCC3=O)cc2)c1  7.68%
21. CC(=O)c1cccc(NC(=O)CSC(=O)c2ccccc2)c1  7.67%
22. COc1ccc(/C=N/NC(=O)c2ccc(N3CCCC3=O)cc2)cc1  7.42%
23. Cc1ccc(-c2cc(C(=O)N(C)Cc3cnn(C)c3C)c3cc(Br)ccc3n2)cc1  7.31%
24. O[C@H]1C[C@H](c2ccccc2)N(Cc2cccs2)C[C@@H]1n1cc(-c2ccc(F)cc2)nn1  7.08%
25. CC#CCCCC(=O)Nc1ccccc1C(=O)O  6.9%
26. C=CCOCCN(CC)CC  6.71%
27. C=CCNC(=S)Nc1cccc(NC(=S)NCC=C)c1  6.56%
28. COc1ccc(CN2CCN(CC(=O)Nc3ccccc3C(=O)NC3CC3)CC2)cc1F  6.52%
29. COc1ccc(CCC(=O)Nc2ccc(Cn3ccnc3)cc2)cc1  6.46%
30. NS(=O)(=O)c1ccc(-c2ccc(/C=C3\C(=O)Nc4cc(Cl)ccc43)o2)cc1  6.45%
31. CCOc1ccc(NC(=O)COc2ccc(-n3cnnn3)cc2)cc1  6.31%
32. CCN1C[C@@H]2[C@@H]3C(=O)N(Cc4ccccc4)C(=O)[C@@H]3[C@](Cc3ccccc3)(C1=O)N2C(=O)c1ccc(Cl)cc1  6.26%
33. COc1cccc(C(=O)NCCS(=O)(=O)N2CCC3(CC2)OCCO3)c1  6.03%
34. COC(=O)c1cc(OC)c(OC)cc1NC(=O)CCCCCN1C(=O)CCC1=O  5.93%
35. CC(=O)CC(=O)Nc1cccc2c1CCCC2  5.33%
36. COc1ccc(C(=O)CC(=O)C(=O)Nc2ccc(OC)c(Cl)c2)cc1  5.32%
37. CN(C)C(=O)CCc1ccc2c3c([nH]c2c1)[C@]1(C)[C@@H](C(=O)N2CCCCC2)C[C@H](CC(=O)NCc2cccc(C(F)(F)F)c2)C(=O)N1CC3  4.55%
38. CCOC(=O)C(Cc1ccccc1)C(=O)Nc1ccc(NC(=O)C(Cc2ccccc2)C(=O)OCC)cc1 (centres undefined)  4.48%
39. Cn1c(CCc2ccccc2)n[nH]c1=S  4.25%
40. COc1cccc(/C=N/NC(=O)c2cccc(N3CCCC3=O)c2)c1  4.11%
41. COc1ccc(C(=O)/C(=C\c2ccco2)N2C=CC=CC2=C(C#N)C#N)cc1  4.05%
42. CCCCN(C(=O)c1cc(CN2C(=O)c3ccccc3C2=O)ccc1OC)c1c(N)n(CC(C)C)c(=O)[nH]c1=O  3.78%
43. CNS(=O)(=O)c1ccc(C(=O)NCC(=O)NCC2COc3ccccc3O2)cc1 (centres undefined)  3.68%
44. COc1ccc(O)c(/C=N/NC(=O)c2cccc(N3CCCC3=O)c2)c1  3.65%
45. C=CCNC(=S)Nc1ccc(Cl)cc1  3.44%
46. CCCN(CCO)Cc1ccc2ccccc2c1  3.4%
47. O=C(Nc1ccccc1N1CCCC1)C1CCN(S(=O)(=O)c2ccccc2)CC1  2.86%
48. COC(=O)c1cc(CNC(=O)c2ccc(O)c(Cl)c2)ccc1OC  2.78%
49. Cc1ccc(S(=O)(=O)/N=C2\C=C(NS(=O)(=O)c3ccccc3)C(=O)c3ccccc32)cc1  2.77%
50. NS(=O)(=O)c1ccc(-c2ccc(C=C3C(=O)c4ccccc4C3=O)o2)cc1  2.34%
51. CCOc1cc(C(=O)NCC(C)CN(C)C)cc(OCC)c1OCC (centres undefined)  1.39%
52. CCOC(=O)C(Cc1ccccc1)C(=O)Nc1cccc(C)c1 (centres undefined)  1.33%
53. CCCCc1ccc(NC(=O)C2CCCC2)cc1  -0.66%
54. CN(C(=O)CCc1nc(-c2ccccc2F)no1)c1ccccc1  -0.78%
55. CSc1ccccc1NC(=O)C1CCCN(S(C)(=O)=O)C1 (centres undefined)  -1.03%
56. CCCCn1c(CCNC(=O)c2cccs2)nc2ccccc21  -1.35%
57. CCCn1c(SCCc2ccccc2)nc2c1c(=O)[nH]c(=O)n2C  -2.73%
58. O=C1C(O)=C(O)C(=O)c2ccccc21  -6.63%
59. CC(C)OCCCNC(=O)CN1C(=O)/C(=C/c2ccccc2)Sc2ccccc21  -14.8%
